Screens (PubChem)
Only some compounds are listed: those with a hit (about 7.8% of all), similar ones and a draw of the others.
HCV inhibitor: inhibitors of hepatitis C virus infection; Huh7.5.1 HCVcc-Cre infection, luciferase reporter, 44 h; Potency, µM (doses to about 41.8 µM), without a hit: at the top dose activity change, negative = inhibition, most hits filed as inhibitors; hit rate 3.4% among 340,000; AID 651820; active = well fitted inhibition curve with a large enough effect; inconclusive = small, poorly fitted or top-dose-only effect, or another doubt; inactive = no such curve, though single readings can be large or run the other way; also: potency is read from the fitted curve at half-maximal effect
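Infectious HCVcc-Cre (~0.5 moi) was added to cells just after compound, with cells seeded 4 h earlier at 1,000 per well. Luciferase activity after 44 h culture reported infection; substrate was incubated 15 min at room temperature before reading.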
Lassa entry inh: inhibitors of Lassa virus binding or cell entry. Lassa virus pseudotype entry inhibition, cell reporter. Potency, µM (top dose mostly 37.9 µM), inactives show at the highest dose activity change, negative = inhibition, most hits filed as inhibitors. hit rate 1.2% among 300,000. AID 540256; calls by dose curve; tested in HEK293 cells; also: potency is read from the fitted curve at half-maximal effect; nearly all actives have a fitted effect of over 50% in size
VACV mCherry inh: vaccinia inhibition (mCherry reporter). Vaccinia virus mCherry reporter infection, fluorescence. Potency, µM (titrated, usually from 36.5 µM), without a hit: top-dose activity change, negative = inhibition, hits mostly inhibitors. AID 720579. hit rate 0.63% among 310,000; calls by dose curve; tested in A549 cells; also: potency is read from the fitted curve at half-maximal effect; nearly all actives have a fitted effect of over 35% in size
HCMV antiviral: inhibitors of human cytomegalovirus; hit rate 4.5% among 410,000; HFF cells, HCMV-luciferase reporter, 72 h; hits give low values; activity change, negative = inhibition, % at 57.5 µM; in the data active = activity change below about -60%; inconclusive = no clear call, values can overlap the other calls; inactive = above about -39%
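Luciferase read-out from HCMV-luciferase-infected HFFs (MOI 1 PFU/cell) 72 h post infection at 37C; compounds added after 16 h cell attachment; activity normalized between buffer-only basal and Salinomycin (10uM) inhibitor controls.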
VACV Venus inh: inhibitors of vaccinia virus (Venus reporter); Vaccinia virus Venus reporter expression, fluorescence; Potency, µM (titrated, usually from 36.5 µM), inactives show top-dose activity change, negative = inhibition, hits mostly inhibitors; hit rate 0.46% among 330,000; AID 720580; calls by dose curve; tested in A549 cells; also: potency is read from the fitted curve at half-maximal effect; nearly all actives have a fitted effect of over 30% in size
Marburg entry inh: blocks Marburg virus binding to or entry into cells; AID 540276; Potency, µM (series often up to 37.8 µM), inactives show at the highest dose activity change, negative = inhibition, usual class: inhibitors; Marburg virus pseudotyped entry inhibition, cell reporter; hit rate 1.8% among 300,000; calls by dose curve; tested in HEK293 cells; also: potency is read from the fitted curve at half-maximal effect
The depositor's hits bear a star; i = inactive; ? = inconclusive; · = no result given; ! = repeats disagree; [ ] = dose if it differs, or a comment. % is scaled to controls: 0 for no effect and ±100 for the full control effect.

SMILES | HCV inhibitor | Lassa entry inh | VACV mCherry inh | HCMV antiviral | VACV Venus inh | Marburg entry inh
COc1ccc(N2CCN(C(=O)CSc3ccc([N+](=O)[O-])cc3)CC2)cc1 | ? | 6% | -21% | -65* | -23% | 20%[46.1 µM]
COC(=O)Cn1c(=NC(=O)c2cc(-c3cccs3)nc3ccccc23)sc2cc(S(N)(=O)=O)ccc21 | ? | ? | ? | 14 | ? | ?
c1ccc(-c2cn(-c3ccccc3)c3ncnc(N4CCCCC4)c23)cc1 | ? | ? | i | 12 | 0% | ?
C[C@H]1C=CCC(=O)N[C@@H](c2ccccc2)[C@@H](C)C=CCC(=O)N[C@@H]1c1ccccc1 | · | -13%[14.3 µM] | · | · | · | ?
O=C(NCc1ccccn1)[C@@H]1C[C@H]1[C@@H](NP(=O)(c1ccccc1)c1ccccc1)c1ccccc1 | 32% | 6.5µM* | i | -13 | -9% | -16%
CCOc1ccc(CCNC(=O)CCC(=O)N2CCSc3ccccc32)cc1OCC | ? | · | · | 16 | · | ·
O=C(Cn1c(=O)nc(-c2ccccc2)c2ccccc21)NCc1ccc(F)cc1 | · | ? | i | -10 | -12% | ·
CC(C)c1ccc(C2C3=C(COC3=O)Nc3cc4c(cc32)OCO4)cc1 (stereo not drawn) | -46% | ? | ? | -88* | ? | ?
CCOc1cccc(C(=O)Nc2ccc3oc(Cc4ccc(Cl)cc4)nc3c2)c1 | ? | ? | · | -60* | ? | ?
COc1cccc(N2CC(NC(=O)c3ccc4c(c3)OCO4)CC2=O)c1 (stereo not drawn) | · | -14%[46.1 µM] | -10%[7.34 µM] | 78 | -5%[7.34 µM] | ·
Cc1cc(C)cc(NC(=O)Cn2c(=O)oc3cc(S(=O)(=O)N4CCCC4)ccc32)c1 | · | 1%[46.1 µM] | -4% | 26 | -16% | -27%[46.1 µM]
COc1ccc2cc(S(=O)(=O)N3CCCCC3)ccc2c1S(=O)(=O)N1CCCCC1 | ? | -21% | i | -72* | -15% | ?
COc1cccc(NC(=O)C(=O)NCC2CCCN2S(=O)(=O)c2ccccc2)c1 (stereo not drawn) | 11µM* | ? | i | 60 | -16% | ?
Oc1ccc(C2=NN(c3ccccc3)C(c3ccc(F)cc3)C2)cc1 (stereo not drawn) | 10µM* | 11µM* | -30% | 22 | ? | ?
CCCCCCn1c(=O)c(C(=O)Nc2ncccc2O)c(O)c2ccccc21 | -17% | · | · | -73* | · | ·
CCC(C)(C)NC(=S)Nc1ccc(-c2nc3ccc(C)cc3s2)cc1 | -21% | ? | ? | 96 | ? | ?
COc1ccccc1NC(=O)c1cc(C)oc1C | -15% | -1%[46.1 µM] | i | ? | -18% | 6%[46.1 µM]
CC1CCN(C(=O)c2ccc(S(=O)(=O)Cc3ccccc3F)c([N+](=O)[O-])c2)CC1 | ? | ? | i | -76* | -17% | ?
Cc1ccc(C)c(NC(=O)c2cc(S(=O)(=O)N3CCCc4ccccc43)ccc2F)c1 | · | -29%[46.1 µM] | -15% | -62* | -12% | ·
CN(C)c1ccc(N=Nc2ccc(C(=O)O)cc2)cc1 | 16% | 7.1µM* | i | -15 | -9% | 2.8µM*
COC(=O)c1ccc(C)c(NC(=O)c2c(-c3ccccc3)noc2C)c1 | 9% | -8% | -2% | -9 | -17% | -22%
COc1ccc(S(=O)(=O)N2CCc3ccccc32)cc1C(=O)NCc1ccco1 | -18% | ? | -17% | -38 | -18% | -28%
Cc1nc2ccc(NC(=O)c3cccc(S(=O)(=O)N4CC(C)OC(C)C4)c3)cc2s1 (stereo not drawn) | 2.8µM* | ? | · | 0 | ? | -28%[46.1 µM]
CCOc1ccccc1NC(=O)Cn1c(=O)n(CCCC(=O)NCCc2ccc(C)cc2)c(=O)c2ccccc21 | · | 3%[46.1 µM] | -14% | 8 | 2% | -23%[46.1 µM]
COC1=C[C@H](C(=O)N2CCCC2)[C@H](C)[C@@H](c2ccccc2)CC1=O | · | ? | · | · | · | 2%[14.2 µM]
SMILES | HCV inhibitor | Lassa entry inh | VACV mCherry inh | HCMV antiviral | VACV Venus inh | Marburg entry inh
CCOC(=O)N1CCN(Cc2ccc3c(c2)CN(C(=O)c2cc(-c4ccccc4)no2)CCO3)CC1 | · | · | -26% | · | -29% | ·
COc1ccc2[nH]c(C(=O)N3CCc4ccccc4C3)c(C)c2c1 | 11µM* | · | · | -37 | · | ·
O=c1[nH]c(Nc2ccccc2Cl)cc2ccccc12 | ? | · | -13% | 4 | -20% | ·
CCOC(=O)C1(C)CCCCCN1C(=O)c1ccc(OC)cc1 (stereo not drawn) | · | · | 4% | -1 | 0% | ·
CCC(=O)Nc1ccc(Nc2nc(C)c([N+](=O)[O-])c(Nc3ccc(NC(=O)CC)cc3)n2)cc1 | 10µM* | ? | -17% | -17 | -21% | ?
O=C(Nc1nc2cc3c(cc2s1)OCO3)C1CC1 | 10µM* | -4% | -12% | -15 | -7% | ?
COc1cccc(Nc2nccc3[nH]c(-c4ccc(F)c(F)c4)nc23)c1 | · | · | · | -5 | · | ·
CCN1C(=O)[C@H]2[C@@H](c3ccc(Cl)cc3)N3C(=O)CN(CC4CC4)C(=O)[C@@]3(C)[C@H]2C1=O | -3% | · | i | 36 | 2% | ·
Nc1cc(=O)n(Cc2ccccc2)c(N)c1C(=O)NCc1ccccc1 | · | · | · | -9 | · | ·
Cc1ccc(-c2cnn3c(N4CCOCC4)cc(C)nc23)cc1 | ? | · | · | -22 | · | ·
COCCNC(=O)c1ccc(N2CC3CC(C2)c2cccc(=O)n2C3)c(NC(=O)c2ccccc2Cl)c1 (stereo not drawn) | · | · | ? | -22 | ? | ·
Nc1nc(N)c2c(ccc3nccc32)[nH]1 | ? | · | ? | -96* | ? | ·
CC(C)C1CC(CCNCc2ccc(N(C)C)cc2)(c2ccccc2)CCO1 (stereo not drawn) | 11µM* | ? | ? | ? | 1% | ?
CC1CCN(S(=O)(=O)c2ccc3c(c2)oc(=O)n3CC(=O)NCc2ccc(F)cc2)CC1 | · | -15%[46.1 µM] | -21% | -97* | ? | ?
OC1CCN(Cc2ccc3c(c2)CN(C/C=C/c2ccco2)CCO3)CC1 | · | · | -1% | · | -1% | ·
O=C(OCc1cc(=O)n2ccsc2n1)C1(c2ccccc2)CC1 | · | · | -9% | -98* | -14% | ·
CC(C)C(=O)OC1=CN(Cc2ccccc2)S(=O)(=O)c2ccccc21 | · | -1%[46.1 µM] | ? | -12 | ? | 1%[46.1 µM]
COc1ccc(NC(=O)CCc2c(C)nn(-c3ccc(N4CCOCC4)nn3)c2C)cc1Cl | · | 27%[46.1 µM] | -8% | 67 | -9% | ·
Cc1nn(C2CCS(=O)(=O)C2)c(Cl)c1/C=C/C(=O)OCC(=O)c1cc(C)n(-c2ccc(F)cc2)c1C (stereo not drawn) | 4µM* | ? | ? | -86* | -29% | ?
COc1ccc(OC)c(S(=O)(=O)N2CCC(C(=O)N3CCN(c4ccc(F)cc4)CC3)CC2)c1 | ? | 4% | -17% | -62* | -15% | -15%
O=C(CSc1nnc(NC(=O)c2ccccc2)s1)NCC1CCCO1 (stereo not drawn) | 4% | -19% | -9% | 33 | -10% | -14%
Cc1noc(C)c1C(=O)Nc1sc(C)c(-c2ccccc2)c1C#N | 3% | 14% | -7% | -104* | 4% | -1%
